According to PubChem BioAssay (EPA / NIEHS):
Inconclusive results are not listed. A structure can be active in one record and inactive in another. Calls of active or inactive are those of the source. The calls were made as follows, unless noted: active = hit-call score of the fitted dose curve at least 0.9, where 1 is the maximum; inconclusive = response in the unintended direction; inactive = score below 0.9.

What was measured:
[1] = biological target: Estrogen receptor beta (Homo sapiens) (UniProt Q92731); test: OT_ER_ERbERb_1440: Odyssey Thera (OT) 24-hour HEK293T Protein-Complementation Assay for Estrogen Receptor-beta/-beta Homodimer (AID 2283380);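 also: fluorescence gain from ER beta LBD homodimer complementation read by laser scanning cytometry; scored as signal increase over DMSO baseline for both agonists and antagonists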
Sequence of Estrogen receptor beta (Homo sapiens) (Q92731 whole entry, looked up, the tested form may be a part): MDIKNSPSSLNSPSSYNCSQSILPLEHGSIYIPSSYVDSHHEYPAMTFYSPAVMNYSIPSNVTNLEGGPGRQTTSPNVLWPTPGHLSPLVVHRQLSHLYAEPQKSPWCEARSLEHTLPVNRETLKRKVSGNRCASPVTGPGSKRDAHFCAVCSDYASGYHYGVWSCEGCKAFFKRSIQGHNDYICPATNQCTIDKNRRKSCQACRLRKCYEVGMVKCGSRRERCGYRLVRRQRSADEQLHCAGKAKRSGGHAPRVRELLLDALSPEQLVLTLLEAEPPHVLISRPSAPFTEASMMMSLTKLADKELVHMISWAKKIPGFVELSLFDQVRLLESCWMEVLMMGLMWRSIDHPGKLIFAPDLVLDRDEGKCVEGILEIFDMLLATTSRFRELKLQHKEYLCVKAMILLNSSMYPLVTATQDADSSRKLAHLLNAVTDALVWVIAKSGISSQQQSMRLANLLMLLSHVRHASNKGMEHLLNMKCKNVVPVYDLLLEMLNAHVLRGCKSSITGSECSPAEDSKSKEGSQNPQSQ
Outline: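 HEK293T cells stably expressing human ER-beta LBD (aa 310-547) PCA homodimer pair, dosed 24 h; formaldehyde-fixed, Draq5-stained. Readout: increase in nuclear (agonist) or nuclear plus cytoplasmic (antagonist) fluorescence intensity versus DMSO, gain-of-signal fitting.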

[2] = biological target: Bile acid receptor (Homo sapiens) (UniProt Q96RI1); test: OT_FXR_FXRSRC1_0480: Odyssey Thera (OT) 8-hour HEK293T Protein-Complementation Assay for Farnesoid X receptor/SRC-1 Co-activator (AID 2283383)
Sequence of Bile acid receptor (Homo sapiens) (Q96RI1 whole entry, looked up, the tested form may be a part): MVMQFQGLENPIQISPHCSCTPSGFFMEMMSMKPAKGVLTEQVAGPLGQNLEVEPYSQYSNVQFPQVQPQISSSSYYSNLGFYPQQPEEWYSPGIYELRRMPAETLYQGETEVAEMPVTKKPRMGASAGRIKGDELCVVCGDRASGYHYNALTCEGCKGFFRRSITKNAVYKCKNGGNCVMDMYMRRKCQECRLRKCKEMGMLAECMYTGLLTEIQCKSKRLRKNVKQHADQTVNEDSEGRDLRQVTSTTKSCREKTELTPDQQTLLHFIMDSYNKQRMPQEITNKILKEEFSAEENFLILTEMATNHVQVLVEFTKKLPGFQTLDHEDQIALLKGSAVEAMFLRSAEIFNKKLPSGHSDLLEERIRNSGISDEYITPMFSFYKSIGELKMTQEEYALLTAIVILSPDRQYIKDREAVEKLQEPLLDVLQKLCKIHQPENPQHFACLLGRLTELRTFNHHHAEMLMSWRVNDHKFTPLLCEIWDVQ
Outline: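 Co-activator recruitment to FXR was measured in living HEK293T cells, where interaction of the two fused partners restored an active fluorescent reporter. Signal gain after 8 h treatment was referenced to DMSO.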

[3] = biological target: Peroxisome proliferator-activated receptor gamma (Homo sapiens) (UniProt P37231); test: OT_PPARg_PPARgSRC1_0480: Odyssey Thera (OT) 8-hour Protein-Complementation Assay for Peroxisome Proliferator-activated Receptor Gamma / SRC-1 Co-activator (AID 2283387)
Sequence of Peroxisome proliferator-activated receptor gamma (Homo sapiens) (P37231 whole entry, looked up, the tested form may be a part): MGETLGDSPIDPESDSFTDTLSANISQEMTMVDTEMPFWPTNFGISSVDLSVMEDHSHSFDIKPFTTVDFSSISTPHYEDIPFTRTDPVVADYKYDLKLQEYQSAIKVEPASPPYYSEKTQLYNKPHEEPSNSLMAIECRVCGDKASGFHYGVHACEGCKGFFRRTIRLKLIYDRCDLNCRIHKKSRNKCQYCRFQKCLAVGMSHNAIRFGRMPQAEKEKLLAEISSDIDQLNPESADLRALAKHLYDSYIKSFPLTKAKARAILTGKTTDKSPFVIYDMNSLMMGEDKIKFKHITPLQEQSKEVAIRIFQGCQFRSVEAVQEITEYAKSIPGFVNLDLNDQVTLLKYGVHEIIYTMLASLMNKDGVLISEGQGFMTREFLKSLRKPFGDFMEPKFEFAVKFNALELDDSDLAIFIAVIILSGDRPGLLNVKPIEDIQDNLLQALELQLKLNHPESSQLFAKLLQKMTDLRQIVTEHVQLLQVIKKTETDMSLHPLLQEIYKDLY
Outline: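 Split-YFP (IFP1/IFP2) PPARg/SRC-1 reporter, HEK293T, 37 °C, 5% CO2; 8 h compound; formaldehyde fix + Draq5; high-content imaging, N/C ratio, ≥350 cells/image, positive direction vs DMSO.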

[4] = biological target: Peroxisome proliferator-activated receptor gamma (Homo sapiens) (UniProt P37231); test: OT_PPARg_PPARgSRC1_1440: Odyssey Thera (OT) 24-hour Protein-Complementation Assay for Peroxisome Proliferator-activated Receptor Gamma/ SRC-1 Co-activator (AID 2283388)
Outline: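 HEK293T cells transiently transfected with PPARg and SRC-1 fused via (Gly4Ser)2 linker to split Venus YFP fragments (IFP1/IFP2) were dosed 24 h; fixed, Draq5-stained, imaged at 488/635 nm; nuclear/cytoplasmic fluorescence ratio scored versus DMSO baseline, gain-of-signal.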

[5] = biological target: Estrogen receptor (Homo sapiens) (UniProt P03372); test: OT_ERa_GFPERaERE_0480: Odyssey Thera (OT) 8-hour HeLa Transcription Induction Assay for Estrogen Receptor (AID 2283381; active = hit-call score of the fitted dose curve at least 0.9, where 1 is the maximum; inactive = score below 0.9)
Sequence of Estrogen receptor (Homo sapiens) (P03372 whole entry, looked up): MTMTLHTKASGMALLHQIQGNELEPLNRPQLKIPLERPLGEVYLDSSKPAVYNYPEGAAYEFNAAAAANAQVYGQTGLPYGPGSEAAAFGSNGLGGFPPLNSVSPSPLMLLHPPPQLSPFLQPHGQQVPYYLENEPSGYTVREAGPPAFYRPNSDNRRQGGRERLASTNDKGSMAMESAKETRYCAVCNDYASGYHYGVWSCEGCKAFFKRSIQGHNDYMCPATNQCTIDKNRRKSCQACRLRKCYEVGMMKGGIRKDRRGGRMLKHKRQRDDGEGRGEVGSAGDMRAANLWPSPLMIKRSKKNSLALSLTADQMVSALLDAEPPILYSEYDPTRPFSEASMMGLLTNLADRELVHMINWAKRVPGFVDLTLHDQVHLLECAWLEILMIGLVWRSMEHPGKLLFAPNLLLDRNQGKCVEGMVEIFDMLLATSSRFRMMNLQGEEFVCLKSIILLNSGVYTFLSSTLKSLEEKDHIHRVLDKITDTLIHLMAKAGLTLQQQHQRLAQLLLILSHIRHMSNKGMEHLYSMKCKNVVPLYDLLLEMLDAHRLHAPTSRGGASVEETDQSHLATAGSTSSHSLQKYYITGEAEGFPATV
Outline: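 Cells (HeLa) receive compound; after 8 h, reporter fluorescence is imaged and quantified by high-content analysis. Gain-of-signal relative to DMSO gives the endpoint.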

[6] = biological target: Retinoic acid receptor RXR-alpha (Homo sapiens) (UniProt P19793); test: OT_NURR1_NURR1RXRa_0480: Odyssey Thera (OT) 8-hour HEK293T Protein Complementation Assay for Nurr1/retinoid X receptor (RXR) (AID 2283385)
Sequence of Retinoic acid receptor RXR-alpha (Homo sapiens) (P19793 whole entry, looked up, the tested form may be a part): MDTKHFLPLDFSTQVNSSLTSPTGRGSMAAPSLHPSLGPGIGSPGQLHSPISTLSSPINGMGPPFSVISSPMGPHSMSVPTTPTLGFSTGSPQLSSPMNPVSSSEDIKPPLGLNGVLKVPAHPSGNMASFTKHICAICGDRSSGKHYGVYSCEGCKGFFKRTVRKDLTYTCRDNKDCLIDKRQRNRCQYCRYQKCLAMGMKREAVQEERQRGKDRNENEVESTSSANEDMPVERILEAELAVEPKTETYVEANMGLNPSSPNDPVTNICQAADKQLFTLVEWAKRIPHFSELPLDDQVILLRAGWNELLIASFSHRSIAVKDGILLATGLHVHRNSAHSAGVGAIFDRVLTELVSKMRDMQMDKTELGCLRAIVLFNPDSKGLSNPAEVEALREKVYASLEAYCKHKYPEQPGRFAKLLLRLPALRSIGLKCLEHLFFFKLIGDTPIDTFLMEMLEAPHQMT
Outline: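 Compounds are applied to HEK293T cells carrying Nurr1 and RXRα linked to reporter fragments. After 8 h, fluorescence intensity reports heterodimer formation, with DMSO as baseline.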

[7] = biological target: Estrogen receptor (Homo sapiens) (UniProt P03372); test: OT_ERa_GFPERaERE_0120: Odyssey Thera (OT) 2-hour HeLa Transcription Induction Assay for Estrogen Receptor (AID 2283382)
Outline: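 Measures ESR1 pathway reporter gain-of-signal in HeLa cells after a 2-hour treatment, detected as fluorescent protein induction by microscopy, DMSO as baseline.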

[8] = CEETOX_H295R_11DCORT: CeeTox H295R High-throughput Steroidogenesis Assay for 11-Deoxycortisol (11DCORT) (AID 2283432; active = hit-call score of the fitted dose curve at least 0.9, where 1 is the maximum; inactive = score below 0.9;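 as to AC50: 11-deoxycortisol secreted into the medium measured by LC-MS/MS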); details: actives raise or lower the signal
Outline: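 Steroidogenesis in human H295R cells: 48 h chemical exposure after forskolin priming, 11-deoxycortisol measured by LC-MS/MS.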

[9] = CEETOX_H295R_OHPREG: CeeTox H295R High-throughput Steroidogenesis Assay for OH-Pregnenolone (OHPREG) (AID 2283434; active = hit-call score of the fitted dose curve at least 0.9, where 1 is the maximum; inactive = score below 0.9); details: actives raise or lower the signal
Outline: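 Human adrenal H295R cells were prestimulated 48 h with 10 uM forskolin, then exposed 48 h to chemical in 0.1% DMSO. Medium 17alpha-hydroxypregnenolone was quantified by HPLC-MS/MS after MTBE extraction; bidirectional fitting versus DMSO baseline.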

[10] = CEETOX_H295R_OHPROG: CeeTox H295R High-throughput Steroidogenesis Assay for OH-Progesterone (OHPROG) (AID 2283435; active = hit-call score of the fitted dose curve at least 0.9, where 1 is the maximum; inactive = score below 0.9;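 as to AC50: 17alpha-hydroxyprogesterone secreted into medium measured by HPLC-MS/MS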); details: actives raise or lower the signal
Outline: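 Secreted 17alpha-hydroxyprogesterone is read by tandem MS from media of forskolin-primed H295R cells dosed with chemical for 48 h. Activity is fitted in both directions against DMSO baseline; cytotoxic concentrations are re-tested diluted.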

[11] = CEETOX_H295R_CORTIC: CeeTox H295R High-throughput Steroidogenesis Assay for Corticosterone (CORTIC) (AID 2283437; active = hit-call score of the fitted dose curve at least 0.9, where 1 is the maximum; inactive = score below 0.9;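 also: corticosterone secreted into medium quantified by mass spectrometry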); details: actives raise or lower the signal
Outline: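 H295R cells were prestimulated 48 h with 10 uM forskolin, then exposed 48 h to test chemical in 0.1% DMSO. Medium corticosterone was MTBE-extracted and quantified by HPLC-MS/MS; bidirectional fit versus DMSO baseline.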

[12] = CEETOX_H295R_CORTISOL: CeeTox H295R High-throughput Steroidogenesis Assay for Cortisol (AID 2283438; active = hit-call score of the fitted dose curve at least 0.9, where 1 is the maximum; inactive = score below 0.9;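 also: cortisol secreted into medium quantified by LC-MS/MS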); details: actives raise or lower the signal
Outline: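 Human adrenocortical H295R cells (passage ≤10) received test chemicals for 48 h after forskolin priming. Secreted cortisol was measured by LC-MS/MS.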

[13] = biological target: Retinoic acid receptor RXR-alpha (Homo sapiens) (UniProt P19793); test: OT_NURR1_NURR1RXRa_1440: Odyssey Thera (OT) 24-hour HEK293T Protein Complementation Assay for Nurr1/retinoid X receptor (RXR) (AID 2283386)
Outline: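 Measured as fluorescence from a reconstituted split reporter, this 24 h HEK293T complementation assay scores compound-induced gain of Nurr1/RXRα association relative to DMSO.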

[14] = biological target: Bile acid receptor (Homo sapiens) (UniProt Q96RI1); test: OT_FXR_FXRSRC1_1440: Odyssey Thera (OT) 24-hour HEK293T Protein-Complementation Assay for Farnesoid X receptor/SRC-1 Co-activator (AID 2283384)
Outline: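 Cell-based binding reporter: interaction of FXR with SRC-1 brings reporter fragments together, giving a fluorescence signal read 24 h after dosing of HEK293T cells.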

Oc1cccc2cccnc12
outcome [1]: inactive
outcome [2]: inactive
outcome [3]: inactive
outcome [4]: inactive

CCCCCCCCSC(=O)Oc1cc(Cl)nnc1-c1ccccc1
outcome [5]: inactive
outcome [6]: inactive
outcome [3]: inactive
outcome [4]: inactive

C1CCC(NC2CCCCC2)CC1
outcome [5]: inactive
outcome [7]: inactive
outcome [3]: inactive
outcome [4]: inactive
outcome [8]: inactive
outcome [9]: inactive
outcome [10]: inactive
outcome [11]: inactive
outcome [12]: inactive

CC(=O)c1cc(C(C)(C)C)cc2c1CCC2(C)C
outcome [5]: inactive
AC50 [6]: 74.2 µM (active)
AC50 [13]: 86.9 µM (active)
outcome [3]: inactive
outcome [4]: inactive

CC(C)c1cccc(C(C)C)c1O
outcome [1]: inactive
outcome [5]: inactive
outcome [6]: inactive
outcome [13]: inactive
outcome [4]: inactive

C(=NC1CCCCC1)=NC1CCCCC1
outcome [9]: inactive
outcome [10]: inactive

CCCCCCCCc1ccc(O)cc1
AC50 [1]: 12.3 µM (active)
outcome [6]: inactive
AC50 [13]: 57.4 µM (active)
outcome [13]: inactive
outcome [3]: inactive
outcome [4]: inactive

C=CCc1ccc(OC)cc1
outcome [1]: inactive
outcome [6]: inactive
outcome [13]: inactive
outcome [3]: inactive
outcome [4]: inactive

Clc1nc(Cl)nc(Cl)n1
outcome [5]: inactive
outcome [6]: inactive
outcome [13]: inactive
outcome [4]: inactive

CC1(C)Cc2cccc(O)c2O1
outcome [1]: inactive
outcome [5]: inactive
outcome [3]: inactive
outcome [4]: inactive

BrCCBr
outcome [1]: inactive
outcome [5]: inactive
outcome [6]: inactive
outcome [13]: inactive
outcome [3]: inactive
outcome [4]: inactive

O=C(Nc1ccc2[nH]ccc2c1)c1cc2cc(F)ccc2n1Cc1cccc(F)c1
outcome [1]: inactive
outcome [5]: inactive
outcome [2]: inactive
outcome [3]: inactive
outcome [4]: inactive
AC50 [8]: 3.48 µM (active)
AC50 [9]: 1.11 µM (active)
AC50 [10]: 0.124 µM (active)
outcome [11]: inactive
AC50 [12]: 4.26 µM (active)

O=C(Cc1ccccc1)c1ccccc1
outcome [5]: inactive
outcome [2]: inactive
outcome [14]: inactive
outcome [6]: inactive
outcome [13]: inactive
outcome [8]: inactive
outcome [9]: inactive
AC50 [10]: 43.6 µM (active)
outcome [11]: inactive
outcome [12]: inactive

CCOP(=S)(OCC)SCCS(=O)(=O)CC
outcome [8]: inactive
outcome [9]: inactive
AC50 [10]: 14.9 µM (active)
outcome [11]: inactive
outcome [12]: inactive

C[C@@H]1C[C@@H]([C@H](O)CC2CC(=O)NC(=O)C2)C(=O)[C@@H](C)C1
outcome [1]: inactive
outcome [3]: inactive
outcome [4]: inactive
outcome [9]: inactive
outcome [10]: inactive

O=C(OC1CCCCC1)c1ccccc1C(=O)OC1CCCCC1
outcome [5]: inactive
outcome [7]: inactive
AC50 [2]: 40.1 µM (active)
AC50 [14]: 61.8 µM (active)
AC50 [6]: 44.6 µM (active)
outcome [3]: inactive
outcome [4]: inactive

O=C(NCO)NCO
outcome [5]: inactive
outcome [7]: inactive
outcome [13]: inactive
outcome [3]: inactive
outcome [4]: inactive

CCC[CH2][Sn]([Cl])([Cl])[Cl]
outcome [5]: inactive
outcome [2]: inactive
outcome [14]: inactive
outcome [6]: inactive
outcome [4]: inactive

C[C@H]1CCCC(=O)CCC/C=C/c2cc(O)cc(O)c2C(=O)O1
AC50 [1]: 0.0449 µM (active)
AC50 [5]: 0.103 µM (active)
outcome [3]: inactive
outcome [4]: inactive

CC(=O)C=C(C)C
AC50 [5]: 7.47 µM (active)
outcome [13]: inactive
outcome [3]: inactive
outcome [4]: inactive

O=C/C=C/c1ccccc1
outcome [5]: inactive
outcome [6]: inactive
outcome [13]: inactive
outcome [3]: inactive
outcome [4]: inactive

CN(C)N=O
outcome [1]: inactive
outcome [14]: inactive
outcome [6]: inactive
outcome [13]: inactive
outcome [3]: inactive
outcome [4]: inactive

NC(=O)O
outcome [5]: inactive
outcome [7]: inactive
outcome [6]: inactive

O=C(O)C(F)(F)C(F)(F)C(F)(F)C(F)(F)C(F)(F)C(F)(F)F
outcome [1]: inactive
outcome [2]: inactive
outcome [14]: inactive
outcome [6]: inactive
outcome [13]: inactive
outcome [3]: inactive
outcome [4]: inactive

COc1cc(OC)nc(NC(=O)NS(=O)(=O)c2ncccc2C(=O)N(C)C)n1
outcome [1]: inactive
outcome [5]: inactive
outcome [6]: inactive
outcome [13]: inactive
outcome [3]: inactive
outcome [4]: inactive

CCC(C)(C)c1ccc(O)c(C(C)(C)CC)c1
outcome [1]: inactive
outcome [5]: inactive
outcome [3]: inactive
outcome [4]: inactive

CNC
outcome [5]: inactive
outcome [7]: inactive
outcome [13]: inactive
outcome [3]: inactive
outcome [4]: inactive

OCC(O)CCl (stereo not given)
outcome [5]: inactive
outcome [6]: inactive
outcome [13]: inactive
outcome [3]: inactive
outcome [4]: inactive

Cc1ccc(N)cc1Cl
outcome [5]: inactive
outcome [6]: inactive
outcome [3]: inactive
outcome [4]: inactive

ClC(Cl)=C(Cl)C(Cl)=C(Cl)Cl
outcome [5]: inactive
outcome [7]: inactive
outcome [6]: inactive
outcome [13]: inactive
outcome [3]: inactive
outcome [4]: inactive
